# Many of the other results were omitted from the sample, so hits are more common in it than they were.
# Methyltransferases – Primary Screen for Target Class Profiling of Small Molecule Inhibitors of Methyltransferases; purified enzyme, MTase-Glo SAH luminescence; stronger effect = lower value; calls only at 40 µM; 3.9% of 25,000 active; call rule not given here
#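 Each enzyme was reacted with SAM and its substrate, with compounds tested once at 40 uM; SAH formed was read by MTase-Glo luminescence.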
# Calls only; 0 = inactive; + = active, no number.
SMILES,Methyltransferases
CCOc1cc(CNC(=O)c2ncn3c2C(=O)N(CC)C(C)(C(=O)NC2CCCC2)C3)ccc1OC (stereo not drawn),0
NC(=O)c1cccc2[nH]c(-c3ccc(C4CCCN4)cc3F)nc12 (stereo not drawn),+
COc1cc(/C=C/C(=O)OC[C@H]2O[C@H](O[C@]3(CO)O[C@H](CO)[C@@H](O)[C@@H]3O)[C@H](O)[C@@H](O)[C@@H]2O)cc(OC)c1O,0
COc1ccccc1CNC(=O)C1(C)Cn2nc(-c3ccccc3)cc2C(=O)N1c1ccc(F)cc1C (stereo not drawn),0
COC(=O)c1ncn2c1C(=O)N(c1ccc(OC)c(OC)c1)C(C)(C(=O)NCc1ccccc1)C2 (stereo not drawn),0
COc1cccc([S+](=O)([O-])N2CC(N3CCc4ccccc43)C2)c1,0
CN(Cc1nccs1)c1ncnc2ccc(-c3ccc4c(c3)OCO4)cc12,+
CCOC(=O)COc1ccc2c(-c3ccccc3)cc(=O)oc2c1C,0
NCC(O)c1ccc(O)c(O)c1 (stereo not drawn),+
CCC(C)C(=O)OC12C(OC(C)=O)C(C)C3(O)C(C=C(CO)CC4(O)C(=O)C(C)=CC43)C1C2(C)C (stereo not drawn),0
CCCN1C(=O)c2cc(-c3ccccc3)nn2CC1(C)C(=O)NCc1ccccc1OC (stereo not drawn),0
COc1cc(/C=C/C(=O)O[C@H]2[C@H](O)[C@@H](CO)O[C@@]2(CO)O[C@H]2O[C@H](COC(=O)c3ccc(O)cc3)[C@@H](O)[C@H](O)[C@H]2O)cc(OC)c1OC,0
CCCN1C(=O)c2cc(C(=O)NCc3ccco3)nn2CC1(C)C(=O)NC1CCCC1 (stereo not drawn),0
CCCn1c(=O)c2ccc(C(=O)NCC(C)C)cc2n2c(SCC(=O)Nc3ccc(C)c(C)c3)nnc12,0
COC(=O)c1ncn2c1C(=O)N(Cc1ccccc1OC)C(C)(C(=O)NC1CCCCC1)C2 (stereo not drawn),0
c1cc(CN2CCCCC2)cc(OCCCNc2nc3ccccc3s2)c1,+
CCN1CCN(CCNC(=O)CCn2ccc3cc(S(=O)(=O)N4CCCCC4)ccc32)CC1,0
CC(C(=O)N1CCOCC1)n1ccc2cc(S(=O)(=O)N3CCCC3)ccc21 (stereo not drawn),0
CCOCCCN1C(=O)c2cc(-c3ccc(OC)cc3)nn2CC1(C)C(=O)NC1CCCCC1 (stereo not drawn),0
CCOC(=O)c1cccc(NS(=O)(=O)c2ccc3[nH]c(=O)[nH]c3c2)c1,0
Nc1nonc1-c1nc2cnccc2n1C1CCCCC1,+
Cc1cc(C)cc(NC(=O)N2CCC(CCc3nc(C4CCOCC4)no3)CC2)c1,0
CC1(COCC2CC2)COc2ccc(C(=O)Nc3cccc([S+](C)(=O)[O-])c3)cc2N1 (stereo not drawn),0
CCNc1ncnc2sc3c(c12)CCN(Cc1ccncc1)C3,0
COc1cc2ncnc(Nc3ccc(O)cc3)c2cc1OC,0
SMILES,Methyltransferases
COc1ccc(OC)c(CCNC(=O)CCc2nnc3n(Cc4ccc(F)cc4)c(=O)c4ccccc4n23)c1,0
CC1(C(=O)NC2CCCCCCC2)Cn2c(cc3sccc32)C(=O)N1C1CCCCC1 (stereo not drawn),0
CCc1ccc(CN2C(=O)c3cc(C(=O)OC)nn3CC2(C)C(=O)NC2CCCCC2)cc1 (stereo not drawn),0
O=C1NC(=O)C(c2ccccc2[N+](=O)[O-])=C1Nc1ccc(O)c(Cl)c1,+
Cn1c(=O)c2ccc(C(=O)NC3CCCC3)cc2n2c(SCc3c(F)cccc3Cl)nnc12,0
COc1ccc(-c2cnc(-c3cccc4c3-c3ccccc3C4=O)o2)cc1,0
CCC(C)NC(=O)c1cc2n(n1)CC(C)(C(=O)NC1CCCCCC1)N(C)C2=O (stereo not drawn),0
CCCn1c(=O)c2cc(F)ccc2n2c(SCC(=O)Nc3ccc4c(c3)OCO4)nnc12,0
CC1(CO)CC(O)C2(C)CCC3(C)C(=CCC4C5(C=O)CCC(OC6OC(C(=O)O)C(O)C(O)C6OC6OC(C(=O)O)C(O)C(O)C6O)C(C)(C)C5CCC43C)C2C1 (stereo not drawn),+
CCc1cc2c(cc3n2CC(C)(C(=O)NC2CCCCCC2)N(c2cccc(C)c2C)C3=O)s1 (stereo not drawn),0
COc1ccc(OC)c2c1cc1n2CC(C)(C(=O)NC2CCCCC2)N(C(C)c2ccccc2)C1=O (stereo not drawn),0
COCCCN1C(=O)c2ccccc2CC1(C)C(=O)NC1CCCCCCC1 (stereo not drawn),0
CC1(C(=O)NCc2ccc(F)cc2)Cn2cnc(C(=O)NCCc3cccs3)c2C(=O)N1C1CC1 (stereo not drawn),0
OC[C@H]1O[C@@H](n2cnc3c(NCc4ccc(O)cc4)ncnc32)[C@H](O)[C@@H]1O,0
Cc1cn(-c2cc(NC(=O)c3ccc(C)c(Nc4nccc(-c5cnccn5)n4)c3)cc(C(F)(F)F)c2)cn1,0
